Records with an inconclusive call do not appear. Calls of active or inactive are those of the source. Calls come from the whole dose curve; as a rule, active = well fitted inhibition curve with a large enough effect in the signal ratio in the repeat runs (not every such curve was filed as active); inconclusive = weak or mixed curves, or effect the other way; inactive = no such curve, though single readings can be large or run the other way; the % refers to the signal ratio.
% is set by controls: 0 for no effect and ±100 for the full control effect; potency is the fitted concentration of half-maximal effect.

Sequence of Androgen receptor (Homo sapiens) (P10275 whole entry, looked up): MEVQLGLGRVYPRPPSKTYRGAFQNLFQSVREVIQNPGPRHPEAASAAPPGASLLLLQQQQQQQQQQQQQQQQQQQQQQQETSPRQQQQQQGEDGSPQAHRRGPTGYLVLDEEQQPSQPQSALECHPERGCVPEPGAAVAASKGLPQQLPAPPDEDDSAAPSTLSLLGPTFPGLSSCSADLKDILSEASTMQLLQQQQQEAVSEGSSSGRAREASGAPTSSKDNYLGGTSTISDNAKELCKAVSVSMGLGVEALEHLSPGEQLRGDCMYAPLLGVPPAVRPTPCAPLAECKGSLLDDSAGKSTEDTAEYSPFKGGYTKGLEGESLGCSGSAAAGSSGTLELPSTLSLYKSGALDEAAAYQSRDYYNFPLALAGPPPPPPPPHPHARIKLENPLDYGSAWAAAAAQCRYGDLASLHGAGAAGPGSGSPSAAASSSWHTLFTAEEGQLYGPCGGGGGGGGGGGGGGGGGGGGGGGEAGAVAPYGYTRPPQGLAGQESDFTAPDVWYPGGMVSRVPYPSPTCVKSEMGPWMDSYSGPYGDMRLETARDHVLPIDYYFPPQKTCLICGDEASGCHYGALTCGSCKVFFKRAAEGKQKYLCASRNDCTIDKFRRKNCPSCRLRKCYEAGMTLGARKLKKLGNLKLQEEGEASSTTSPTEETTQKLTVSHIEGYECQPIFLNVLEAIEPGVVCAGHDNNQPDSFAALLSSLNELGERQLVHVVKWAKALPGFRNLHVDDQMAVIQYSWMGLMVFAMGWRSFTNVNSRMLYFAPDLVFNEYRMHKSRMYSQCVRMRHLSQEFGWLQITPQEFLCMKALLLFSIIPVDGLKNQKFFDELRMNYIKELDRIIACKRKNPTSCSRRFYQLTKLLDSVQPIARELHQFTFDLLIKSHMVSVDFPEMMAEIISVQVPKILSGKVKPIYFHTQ

The test deals with Androgen receptor (Homo sapiens) (UniProt P10275). Briefly: qHTS assay to identify small molecule antagonists of the androgen receptor (AR) signaling pathway (AID 743035). The note with it: HEK293 AR-UAS-bla, R1881-stimulated, beta-lactamase FRET, 16 h; series mostly up to 58.5 µM; activity change, negative = inhibition: at the top concentration. An excerpt:
National Center for Advancing Translational Sciences [NCATS]
NIH Chemical Genomics Center [NCGC]
U.S. Environmental Protection Agency [EPA]
National Institutes of Environmental Health Sciences [NIEHS]
National Toxicology Program [NTP]
U.S. Food and Drug Administration [FDA]
Androgen receptor (AR), a nuclear hormone receptor, plays a critical role in AR-dependent prostate cancer and other androgen related diseases. Endocrine disrupting chemicals (EDCs) and their interactions with steroid hormone receptors like AR may cause disruption of normal endocrine function as well as interfere with metabolic homeostasis, reproduction, developmental and behavioral functions. To identify the compounds that inhibit AR signaling, GeneBLAzer AR-UAS-bla-GripTite cell line (Invitrogen, Carlsbad, CA, USA) containing a beta-lactamase reporter gene under control of an Upstream Activator Sequence (UAS) stably integrated into HEK293 cells was used to screen the Tox21 10K compound library.
Tox21 Assay Protocol Summary:
AR-bla cells were dispensed at 2,000 cells/5 uL of assay medium per well into black wall/clear-bottom 1536-well plates using a Multidrop Combi (ThermoFisher Scientific, Waltham, MA) dispenser. After the assay plates were incubated at a 37C and 5% CO2 for 4 hr, 23 nL of compounds dissolved in DMSO, positive controls or DMSO only was transferred to the assay plate by a Pintool station (Kalypsys, San Diego, CA), followed by addition of 1 uL of agonist (R1881) in culture medium using a Bioraptr Flying Reagent Dispenser (FRD) workstation (Beckman Coulter, Indianapolis, IN, USA). The plates were incubated at a 37C and 5% CO2 for 16 h. After 1 uL of LiveBLAzerTM B/G FRET substrate was added using a Bioraptr FRD, the plates were incubated at room temperature for 2 h and fluorescence intensity was measured by an Envision plate reader (PerkinElmer, Shelton, CT).
Consider `N#C[C@@H]1CC(F)(F)CN1C(=O)CNC1CC2CCC(C1)N2c1ncccn1` (stereo not given in full), for which the “activity change, negative = inhibition” value is 6.73% (inactive).

For `Nc1ccc(F)cc1F`, the “activity change, negative = inhibition” value was -2.09% [at 78.9 µM] (inactive).

Take `O=C(Nc1ccccc1)c1cc([N+](=O)[O-])ccc1Cl`: the Potency is 24.5 µM (active).

As to `NC(=O)c1ccccc1C(N)=O`, the “activity change, negative = inhibition” value is 2.18% [at 78.9 µM] (inactive).

For the compound `CCCC(=O)OCCC(C)C`, the “activity change, negative = inhibition” value was 8.26% (inactive).

Regarding `CCCC1CCOC(C)S1` (stereo not given), the “activity change, negative = inhibition” value was 4.72% (inactive).

For `O=C(O)c1ccncc1`, the “activity change, negative = inhibition” value was 7.82% [at 78.9 µM] (inactive).

Regarding `CC1(C)[C@@H]2CC[C@]3(C2)[C@@H]1C(=O)CCC3(C)C`, the “activity change, negative = inhibition” value was -7.11% (inactive).

For the compound `O=C(O)c1cc(C(=O)O)c(C(=O)O)cc1C(=O)O`, the “activity change, negative = inhibition” value was 1.29% (inactive).

Take `O=C(O)c1cccc(C(=O)O)c1C(=O)O`: the “activity change, negative = inhibition” value was 1.23% [at 78.9 µM] (inactive).

As for `NC(=O)c1ccccc1`, the “activity change, negative = inhibition” value is -4.97% [at 78.9 µM] (inactive).

Take `CCCc1ccc(OC)cc1`: the “activity change, negative = inhibition” value is 3.25% [at 78.9 µM] (inactive).

`O=C(c1ccc(Cl)cc1)c1ccc(Cl)cc1`: the “activity change, negative = inhibition” value is -14% (inactive).

Turning to `FC(F)(Cl)C(F)(Cl)Cl`, the “activity change, negative = inhibition” value is 6.51% (inactive).

`Cc1cc(SC2=C(O)C[C@@](CCc3ccc(N)cc3)(C(C)C)OC2=O)c(C(C)(C)C)cc1CO`: the “activity change, negative = inhibition” value is -22.5% (inactive).

For `CC[C@H](NC(C)C)[C@H](O)c1ccc(O)c2[nH]c(=O)ccc12`, the “activity change, negative = inhibition” value is 7.29% (inactive).

With `CCCc1nc(C)c2c(=O)[nH]c(-c3cc(S(=O)(=O)N4CCN(CC)CC4)ccc3OCC)nn12`, the “activity change, negative = inhibition” value was -17.2% (inactive).

For `CCOCCn1c(N2CCCN(C)CC2)nc2ccccc21`, the “activity change, negative = inhibition” value is -4.54% (inactive).

Consider `CCOc1cc(OCC)c(C(C)=O)cc1OCC`, for which the “activity change, negative = inhibition” value is 0.143% (inactive).

As for `Cc1c(N=C=O)cccc1N=C=O`, the “activity change, negative = inhibition” value is 11% [at 78.9 µM] (inactive).

Consider `CCCCCCCCOCCCN`, for which the “activity change, negative = inhibition” value was -0.742% (inactive).

For `O=C(O)c1ccc(O)c(O)c1`, the “activity change, negative = inhibition” value is 5.56% (inactive).

For the compound `Cc1nc(C)c(C)nc1C`, the “activity change, negative = inhibition” value is 3.14% (inactive).

Take `CCC1=C(C)CN(C(=O)NCCc2ccc(S(=O)(=O)NC(=O)NC3CCC(C)CC3)cc2)C1=O` (stereo not given): the “activity change, negative = inhibition” value is -2.39% (inactive).

As to `COC(=O)/C=C/C(C)=C\C=C\C(C)=C\C=C\C=C(C)\C=C\C=C(C)\C=C\C(=O)O`, the “activity change, negative = inhibition” value is 2.1% (inactive).
